Data published in article PMC5540273 (PLoS ONE, 2017).

Columns and labels:
Settings in all cases: concentration: 1 μM, replicates: in singlicate; n = 1
FGR = tested on: FGR
FLT1 = tested on: FLT1
FLT3-autoinhibited = tested on: FLT3-autoinhibited
FLT3 = tested on: FLT3
FLT4 = tested on: FLT4
FRK = tested on: FRK
FYN = tested on: FYN
GAK = tested on: GAK
GCN2(Kin.Dom.2,S808G) = tested on: T1, GCN2(Kin.Dom.2,S808G)
T1 construct: gene EIF2AK4

GRK1 = tested on: GRK1
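Note: KINOMEscan kinase panel screen.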

Row | SMILES | %Inh (FGR) [%] | %Inh (FLT1) [%] | %Inh (FLT3-autoinhibited) [%] | %Inh (FLT3) [%] | %Inh (FLT4) [%] | %Inh (FRK) [%] | %Inh (FYN) [%] | %Inh (GAK) [%] | %Inh (GCN2(Kin.Dom.2,S808G)) [%] | %Inh (GRK1) [%]
1 | CCS(=O)(=O)c1ccc(OC)c(Nc2ncc(-c3ccc(F)cc3)o2)c1.Cl [GW591947] | 0 | 26 | 0 | 0 | 6 | 0 | 9 | 0 | 16 | 0
2 | COc1cccc(-n2cnc3c(N)ncnc32)c1 [SKF-97416] | 0 | 0 | 9 | 28 | 0 | 0 | 0 | 26 | 8 | 24
3 | COc1cc2ncn(-c3cc(OCc4ccc(S(C)(=O)=O)cc4)c(C(N)=O)s3)c2cc1OC [GW869979] | 0 | 0 | 14 | 4 | 15 | 0 | 0 | 7 | 0 | 10
4 | Nc1ncnc2c1ncn2-c1ccc(Cl)cc1 [AH2635] | 18 | 39 | 1 | 46 | 9 | 0 | 12 | 7 | 0 | 0
5 | COc1cccc(C2=C(N(C)c3ccccc3)C(=O)NC2=O)c1 [SB-334865] | 13 | 16 | 0 | 0 | 0 | 5 | 13 | 0 | 0 | 5
6 | Cc1cccc(-c2cc(-c3c[nH]nc3-c3ccccn3)ccn2)c1 [GW679395] | 36 | 13 | 0 | 0 | 0 | 15 | 16 | 82 | 0 | 3
7 | Cc1nc(N(C)[C@H]2CN(C(=O)CC#N)CC[C@H]2C)c2cc[nH]c2n1 | 6 | 0 | 0 | 5 | 15 | 0 | 2 | 0 | 0 | 0
8 | Nc1n[nH]c2nnc(-c3ccccc3)c(-c3ccccc3)c12 [GW554060] | 7 | 20 | 0 | 8 | 0 | 5 | 2 | 1 | 8 | 0
9 | FC(F)(F)c1ccc(-c2ncn(CCCN3CCOCC3)c2-c2ccncc2)cc1 [SB-217780] | 11 | 22 | 23 | 14 | 2 | 12 | 10 | 0 | 8 | 12
10 | CCCC(=O)Nc1n[nH]c2ncc(-c3cccc4ccccc34)cc12 [SB-642057] | 10 | 10 | 5 | 0 | 1 | 0 | 42 | 0 | 0 | 0
11 | COc1cc2ncn(-c3cc(OCCCc4ccccc4)c(C(N)=O)s3)c2cc1OC [GSK205189] | 21 | 23 | 0 | 5 | 0 | 0 | 24 | 66 | 0 | 5
12 | COC(=O)c1c(-c2ccccc2)c2cc(Br)ccc2c(=O)n1Cc1ccc(NC(=O)CCC(=O)O)cc1 | 8 | 0 | 0 | 6 | 9 | 8 | 0 | 0 | 0 | 0
13 | Nc1n[nH]c2ncc(-c3ccccc3)cc12 [SB-517081] | 28 | 7 | 49 | 72 | 0 | 15 | 26 | 70 | 52 | 0
14 | O=C(NCc1cccs1)c1cc(C(=O)c2c(Cl)cccc2Cl)c[nH]1 [GW823670] | 7 | 2 | 0 | 2 | 2 | 0 | 0 | 0 | 8 | 0
15 | Cc1ccccc1COc1cc(-n2cnc3cc(Cl)ccc32)sc1C(N)=O [GW813349] | 9 | 5 | 3 | 8 | 10 | 0 | 0 | 1 | 0 | 13
16 | O=C1NC(=O)C(c2ccccc2)=C1Nc1cccc(O)c1 [SB-390534] | 0 | 2 | 5 | 26 | 0 | 0 | 0 | 11 | 0 | 13
17 | COc1cc2nccc(Nc3ccc(OCc4ccc(NC(C)=O)cc4)cc3)c2cc1OC.Cl [GW440135] | 29 | 83 | 0 | 73 | 92.4 | 7 | 1 | 7 | 4 | 22
18 | COc1cc2ncn(-c3cc(OCc4ccncc4)c(C(N)=O)s3)c2cc1OC [GSK336313] | 28 | 19 | 0 | 0 | 17 | 0 | 35 | 17 | 0 | 0
